Experiment [1] can be described thus: qHTS of pediatric cancer cell lines to identify multiple opportunities for drug repurposing: Primary screen for SK-N-MC cells (AID 1347093). Note: potency is the fitted concentration of half-maximal effect. Summed up:
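Metabolically active cells were quantified by ATP-dependent luminescence (CellTiter-Glo, 15 min at room temperature) following 48 h treatment. Cells had been plated at 500-1,000 per well and settled for 5 h beforehand.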

Experiment [2] is described as follows: qHTS of pediatric cancer cell lines to identify multiple opportunities for drug repurposing: Primary screen for NB-EBc1 cells (AID 1347095). Note: potency is the fitted concentration of half-maximal effect. Summed up: (§1)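 Cells seeded at 500-1,000 cells/well in growth media, rested 5 hours at 37 degrees C, 5% CO2, then dosed; MIPE compounds at 11-point (from 0.78 nM) and NPC at 8-point (from 0.59 nM) final concentrations. Viability by CellTiter-Glo luminescence after 48 hours.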
On the technique in general: qHTS replaces the single test concentration by a dilution series.

The nature of experiment [3]: qHTS of pediatric cancer cell lines to identify multiple opportunities for drug repurposing: Primary screen for Saos-2 cells (AID 1347097). Note: nearly all actives have a fitted effect of over 40% in size. Note: potency is the fitted concentration of half-maximal effect. Summed up: as §1
The nature of experiment [4]: qHTS of pediatric cancer cell lines to identify multiple opportunities for drug repurposing: Primary screen for Rh18 cells (AID 1347102). Note: nearly all actives have a fitted effect of over 65% in size. Note: potency is the fitted concentration of half-maximal effect. Summed up: (§2)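 Cells (500-1,000/well) rested 5 h, then received compounds for 48 h; metabolically active cells were measured by CellTiter-Glo luminescence. Final concentrations spanned up to 46 µM (MIPE, 11-point) or 0.59 nM-46 µM (NPC, 8-point) in primary screens, 11-point in follow-ups.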

Experiment [5] is described as follows: qHTS of pediatric cancer cell lines to identify multiple opportunities for drug repurposing: Primary screen for LAN-5 cells (AID 1347100). Note: potency is the fitted concentration of half-maximal effect. Summed up: as §2
Experiment [6] is described as follows: qHTS of pediatric cancer cell lines to identify multiple opportunities for drug repurposing: Primary screen for U-2 OS cells (AID 1347096). Note: nearly all actives have a fitted effect of over 50% in size. Summed up: as §2
A short description of experiment [7]: qHTS of pediatric cancer cell lines to identify multiple opportunities for drug repurposing: Primary screen for NB1643 cells (AID 1347099). Note: nearly all actives have a fitted effect of over 50% in size. Note: potency is the fitted concentration of half-maximal effect. Summed up: as §1
A short description of experiment [8]: qHTS of pediatric cancer cell lines to identify multiple opportunities for drug repurposing: Primary screen for SK-N-SH cells (AID 1347098). Note: nearly all actives have a fitted effect of over 65% in size. Note: potency is the fitted concentration of half-maximal effect. Summed up: as §2
Experiment [9] is described as follows: qHTS of pediatric cancer cell lines to identify multiple opportunities for drug repurposing: Primary screen for BT-12 cells (AID 1347101). Note: nearly all actives have a fitted effect of over 25% in size. Note: potency is the fitted concentration of half-maximal effect. Summed up:
as §2

A short description of experiment [10]: qHTS of pediatric cancer cell lines to identify multiple opportunities for drug repurposing: Primary screen for BT-37 cells (AID 1347094). Note: potency is the fitted concentration of half-maximal effect. Summed up: as §1

Records with an inconclusive call do not appear. Active and inactive are the calls of the source. Calls come from the whole dose curve; as a rule, active = well fitted curve in the direction sought with a large enough effect; inconclusive = small, poorly fitted or top-dose-only effect, or another doubt; inactive = no such curve, though single readings can be large; an effect the other way counts as inactive or inconclusive.

For `CC(=O)Nc1ccn(C2COC(COC(=O)c3ccccc3)O2)c(=O)n1` (configuration not stated), the figures for the Potency in experiment [1] and in experiment [2] were 0.75 µM (active) and 2.37 µM (active), respectively. The Potency entry in experiment [3] and in experiment [4] was “inactive” throughout.

As to `COC(=O)[C@H]1[C@H]2C[C@@H]3c4[nH]c5cc(OC)ccc5c4CCN3C[C@H]2C[C@@H](OC(=O)/C=C/c2ccc(O)c(OC)c2)[C@@H]1OC`, the Potency in experiment [1] was 5.96 µM (active); in [3], 16.8 µM (active); in [5] it was 21.1 µM (active).

Take `CCCCC/C=C\C/C=C\CCCCCCCC(=O)NC(C)c1ccccc1` (configuration not stated): the Potency in [1] is 18.8 µM (active). In addition, the Potency entry in experiment [6], in experiment [7], in [5] and in [4] was “inactive” throughout.

Consider `CC(COc1ccccc1)NN` (configuration not stated), for which the Potency entry in [1], in experiment [2], in [6], in [8], in [5] and in [9] was “inactive” each time. Besides, the Potency entry in experiment [4] was “inactive”.

On to `CCOc1ncc(F)c(=O)[nH]1`, for which the Potency entry in experiment [1], in [6], in experiment [3], in [8], in experiment [7] and in experiment [9] was “inactive” throughout. The Potency entry in experiment [4] was “inactive”.

With `CC(C)=CCC/C(C)=C/CC/C(C)=C/CCC(=O)OC/C=C(\C)CCC=C(C)C`, the Potency entry in [1], in [6], in [3], in [7], in experiment [9] and in experiment [4] was “inactive” throughout.

`CC[N+](CC)(CC)CCOC(=O)C(C1CCCC1)C1CCCC1`: the Potency result in experiment [10], in experiment [2], in experiment [6], in experiment [3], in experiment [8] and in experiment [7] was “inactive” in each case.

As to `CCOC(=O)N1CCC(Nc2ccc(Cl)cc2N)CC1`, the Potency is 10.6 µM (active) in experiment [1]; 6.68 µM (active) in experiment [2]; 19.4 µM (active) in experiment [8]; 8.41 µM (active) in experiment [7]; 2.66 µM (active) in [5]; 4.9 µM (active) in [9]. Also, in experiment [6], the Potency entry was “inactive”.

Turning to `O=c1[nH]sc2cc(Cl)ccc12`, the Potency is 0.001 µM (active) in experiment [1]; 0.001 µM (active) in [2]; 0.217 µM (active) in experiment [8]; 0.001 µM (active) in experiment [5]; 18.8 µM (active) in experiment [4].

`CC(=O)O[C@@H]1CC2C3CCc4cc(OC(=O)c5ccccc5)ccc4C3CCC2(C)[C@H]1OC(C)=O` (some centres not stated): the Potency entry in [1], in [6], in [3], in [8], in experiment [7] and in [5] was “inactive” each time. The Potency result in experiment [9] and in [4] was “inactive” in each case.

As to `CC(C)(C)C1CCC(CC2=C(O)c3ccccc3C(=O)C2=O)CC1` (configuration not stated), the Potency is 5.31 µM (active) in experiment [1], 9.44 µM (active) in [5] and 24.6 µM (active) in [9]. In addition, the Potency result in experiment [6] and in experiment [4] was “inactive” in each case.

Take `Nc1cccc2c(N)cccc12`: the Potency in experiment [1] is 24.3 µM (active); in [3], 27.3 µM (active); in experiment [8], 28 µM (active). For the same molecule, the Potency entry in [6] and in experiment [5] was “inactive” in each case.

Regarding `Cc1cccc(C)c1NC(=O)c1cc(S(N)(=O)=O)c(Cl)cc1O`, the Potency result in experiment [1], in experiment [6], in experiment [3], in [8], in experiment [7] and in experiment [5] was “inactive” each time. Moreover, the Potency entry in experiment [9] and in experiment [4] was “inactive” each time.

On to `NS(=O)(=O)c1ccc(N2CCCCS2(=O)=O)cc1`, for which the Potency result in experiment [1], in [2], in experiment [3], in experiment [8], in experiment [5] and in experiment [9] was “inactive” in each case. The Potency entry in experiment [4] is “inactive”.

Regarding `Cc1nc(C2CCCCC2)c(-c2ccc(S(N)(=O)=O)c(F)c2)o1`, the Potency entry in [1], in experiment [2], in experiment [6], in experiment [7], in [5] and in experiment [4] was “inactive” throughout.

`CC(C)(C)c1ccc(O)c(O)c1`: the Potency is 6.86 µM (active) in experiment [1]; 6.11 µM (active) in [2]; 48.6 µM (active) in experiment [3]; 25 µM (active) in experiment [8]; 19.3 µM (active) in experiment [5]; 25.2 µM (active) in experiment [9].

Turning to `CCc1cc(S(=O)(=O)O)c2cc(C(C)C)cccc1-2`, the Potency entry in [1], in [2], in experiment [3], in experiment [8], in experiment [7] and in experiment [5] was “inactive” each time. In addition, the Potency result in experiment [9] and in experiment [4] was “inactive” throughout.

Take `O=C(CCCCCCCCC#CI)Oc1ccccc1`: the Potency entry in [1], in experiment [2], in [3], in experiment [8], in experiment [7] and in experiment [5] was “inactive” throughout. For the same molecule, the Potency result in experiment [9] and in [4] was “inactive” in each case.

For the molecule `Nc1nc(=O)n([C@@H]2O[C@H](CO)[C@@H](O)[C@@H]2F)cc1I`, the Potency entry in [1], in experiment [2], in [3], in experiment [8], in experiment [7] and in experiment [5] was “inactive” in each case. The Potency result in experiment [4] was “inactive”.

For `CN1CCC(N(Cc2cccs2)c2ccccc2)CC1`, the Potency in experiment [1] was 26.6 µM (active); in experiment [3] it was 21.1 µM (active); in experiment [9], 21.9 µM (active). Also, the Potency result in experiment [6] is “inactive”.

On to `CN1CCN(N)CC1`, for which the Potency result in experiment [1], in [2], in [6], in experiment [8], in experiment [7] and in [5] was “inactive” throughout. Besides, the Potency result in experiment [4] was “inactive”.

As for `CCCCCC(=O)O[C@]1(C(C)=O)CC[C@H]2[C@@H]3CCC4=CC(=O)CC[C@]4(C)[C@H]3CC[C@@]21C`, the Potency in experiment [1] is 13.3 µM (active); in experiment [8], 24.4 µM (active); in experiment [7], 18.8 µM (active); in [5], 26.6 µM (active); in experiment [9] it was 27.6 µM (active).

Consider `COC(=O)C1=C(C)NC(C)=C(C(=O)OCCc2ccc(N3CCN(C(c4ccccc4)c4ccccc4)CC3)cc2)C1c1cccc([N+](=O)[O-])c1` (configuration not stated), for which the Potency result in experiment [10], in experiment [2], in [6], in experiment [3], in [8] and in [5] was “inactive” each time. In addition, the Potency entry in experiment [4] was “inactive”.

In the case of `CCOCCn1c(C2CCN(CCc3ccc(C(C)(C)C(=O)O)cc3)CC2)nc2ccccc21`, the Potency entry in experiment [10], in experiment [2], in experiment [6], in experiment [3], in experiment [7] and in experiment [9] was “inactive” in each case. Further, in [4], the Potency result was “inactive”.

With `CN1CCCN=C1/C=C/c1cccs1`, the Potency entry in experiment [10], in experiment [2], in [6], in experiment [3], in experiment [8] and in [7] was “inactive” each time. In addition, the Potency entry in experiment [5], in [9] and in experiment [4] was “inactive” throughout.

Take `CC(C)C(=O)OCc1cccc(OC(=O)[C@@H]2N3C(=O)[C@@H](NC(=O)Cc4ccccc4)[C@H]3SC2(C)C)c1`: the Potency result in [10], in experiment [2], in experiment [6], in [3], in [8] and in experiment [7] was “inactive” in each case. Further, the Potency entry in experiment [5], in experiment [9] and in experiment [4] was “inactive” in each case.

As to `O=C(OCCN1CCOCC1)c1cccnc1Nc1cccc(C(F)(F)F)c1`, the Potency result in [10], in experiment [2], in experiment [6], in experiment [3], in experiment [8] and in experiment [7] was “inactive” throughout. The Potency result in [5], in experiment [9] and in experiment [4] was “inactive” each time.

As to `c1ccc2occc2c1`, the Potency result in [10], in [2], in [6], in experiment [7], in experiment [5] and in experiment [9] was “inactive” throughout. In experiment [4], the Potency result is “inactive”.

For `CC(=O)[C@H]1CC[C@H]2[C@@H]3C=CC4=CC(=O)CC[C@@]4(C)[C@@H]3CC[C@]12C`, the Potency result in experiment [10], in experiment [2], in [6], in experiment [3], in experiment [8] and in experiment [7] was “inactive” each time. Moreover, the Potency entry in [9] and in experiment [4] was “inactive” in each case.

Regarding `COc1ccccc1N1CCN(CC(O)COc2cc(OC)c(OC)c(OC)c2)CC1` (configuration not stated), the Potency entry in [10], in [2], in experiment [6], in [3], in [8] and in [7] was “inactive” in each case. In addition, the Potency result in [5], in experiment [9] and in experiment [4] was “inactive” throughout.

For `CC(=O)[C@@]1(O)CC[C@H]2[C@@H]3C[C@H](C)C4=CC(=O)CC[C@]4(C)[C@H]3CC[C@@]21C`, the Potency entry in [10], in experiment [2], in experiment [6], in [3], in [8] and in experiment [7] was “inactive” each time. Further, the Potency entry in experiment [4] is “inactive”.

With `N[C@@H](Cc1cc(I)c(O)c(I)c1)C(=O)O`, the Potency result in [10], in [2], in [6], in experiment [8], in experiment [7] and in [5] was “inactive” each time. For the same molecule, the Potency entry in experiment [9] and in experiment [4] was “inactive” each time.

For `Nc1ccc2cc3ccc(N)cc3nc2c1`, the Potency in experiment [10] was 9.78 µM (active); in experiment [2], 4.73 µM (active); in [8] it was 7.7 µM (active); in experiment [5], 4.22 µM (active); in experiment [9], 7.77 µM (active).

For the molecule `Cc1ncc([N+](=O)[O-])n1C`, the Potency entry in experiment [10], in experiment [2], in [3], in experiment [8], in [7] and in [5] was “inactive” in each case. The Potency result in experiment [9] and in [4] was “inactive” in each case.

As for `CN1C(=O)CC(C)(c2ccccc2)C1=O` (configuration not stated), the Potency entry in experiment [10], in experiment [2], in experiment [6], in experiment [8], in experiment [7] and in experiment [5] was “inactive” each time. Also, the Potency entry in experiment [9] and in experiment [4] was “inactive” in each case.

As to `COc1cc2nc(Cl)nc(N)c2cc1OC`, the Potency result in experiment [10], in experiment [2], in [6], in experiment [3], in experiment [7] and in experiment [5] was “inactive” throughout. In [4], the Potency result is “inactive”.

The values above are taken from PubChem BioAssay (NCATS).
